# Reference: PubChem BioAssay (NCI)
# About 83,000 compounds went through this panel and 20% of them were active in at least one assay; those are over-represented in the sample as a whole.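 Compound tested at a single concentration for 48 hours in 96-well plates; a percent growth value below 10 was scored as active.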 A number with no mark means an inactive call. Active and inactive are the calls of the source.
# Key:
# Test in all cases: NCI-60 one-dose screen, 48 h (100 = growth as untreated, 0 = no growth, -100 = all killed)
# Conditions in all cases: 10 µM unless noted
# [1] = system: NCI-H23 lung
# [2] = system: NCI-H226 lung
# [3] = system: NCI-H322M lung
# [4] = system: HOP-62 NSCLC
# [5] = system: NCI-H460 lung
# [6] = system: HOP-92 NSCLC
# [7] = system: NCI-H522 lung
# [8] = system: A549/ATCC NSCLC
# [9] = system: 786-0 renal
# [10] = system: COLO 205 colon
# [11] = system: DU-145 prostate
# [12] = system: K-562 leukemia
# [13] = system: MALME-3M melanoma
# [14] = system: MDA-MB-231 breast
# [15] = system: RXF 393 renal
# [16] = system: SF-268 CNS
# [17] = system: SF-295 CNS
# [18] = system: SF-539 CNS
# [19] = system: UACC-257 melanoma
# [20] = system: M14 melanoma
SMILES,growth [1],growth [2],growth [3],growth [4],growth [5],growth [6],growth [7],growth [8],growth [9],growth [10],growth [11],growth [12],growth [13],growth [14],growth [15],growth [16],growth [17],growth [18],growth [19],growth [20]
Cc1cccc2c3c(sc12)C(c1ccc(F)cc1)C(C#N)=C(N)O3 (stereo not given),21.3%,26.1%,46.4%,33.2%,3.07% (active),68.4%,13.6%,22.1%,16.7%,-37.3% (active),7.98% (active),8.65% (active),73.8%,26.9%,38.7%,27.8%,5.18% (active),-15.3% (active),68.2%,10.4%
O=C(N/N=C/c1c(Cl)cccc1Cl)c1ccc(C(F)(F)F)nc1Nc1cccc(C(F)(F)F)c1,-10.6% (active),14.2%,1.62% (active),28.2%,7.11% (active),7.35% (active),-3.43% (active),18.6%,8.61% (active),-15.4% (active),11.4%,-7.07% (active),5.8% (active),11.3%,40.8%,-2.71% (active),13.7%,1.63% (active),7.6% (active),23.6%
NCCCNc1nc2ccccc2c2c(=O)c3cc(F)cc(F)c3sc12,84%,92.5%,84.5%,78.9%,-75.1% (active),36%,92.7%,78.1%,-88.8% (active),63.6%,73.4%,-42.9% (active),73.6%,18.2%,63.6%,81.7%,105%,-92.3% (active),100%,-85.2% (active)
Cc1ccc(C(=O)NCCNc2nccc(-c3c(-c4cccc(F)c4)nc4sccn34)n2)cc1,70.5%,36.4%,64.8%,86.1%,34.8%,74.8%,72.2%,31.2%,60.8%,27.6%,62.9%,48.7%,47.3%,72.5%,39.9%,60%,62.5%,90.1%,75.1%,44%
CCOC(=O)c1cn2ncnc(Oc3ccc(NC(=O)NCCN(CC)CC)c(Cl)c3)c2c1C,76.6%,91.5%,98.7%,84.2%,104%,41.5%,72.9%,91.5%,72%,57.2%,90.5%,-9.77% (active),22.3%,59.8%,41%,65%,92%,50.7%,-41.7% (active),-64.4% (active)
CCCCCCNC(=O)Oc1ccc(/C(=C(\C)c2ccc(Cl)cc2)c2ccc(OCCCN(C)C)cc2)cc1,80.5%,110%,81.7%,97%,32.7%,58.6%,83.7%,63.5%,56.8%,23.8%,84.9%,-28.4% (active),68.6%,79.2%,80.1%,77%,97.5%,87.9%,60%,76.7%
Cc1ccc(-c2nc(SCC(=O)Nc3nc(-c4ccc(Cl)cc4)cs3)[nH]c(=O)c2C#N)cc1,95.1%,89.5%,101%,94%,105%,-13.3% (active),77.5%,86.7%,93.2%,117%,103%,97.1%,109%,110%,114%,98.1%,101%,117%,88%,91.7%
Cc1cccc2c3c(sc12)C(c1ccc(Cl)cc1)C(C#N)=C(/N=C/c1ccc(Cl)cc1)O3 (stereo not given),27.2%,18%,49.9%,42%,6.47% (active),96.5%,22.8%,30.9%,31.9%,0.544% (active),20.1%,8.84% (active),56.6%,28.5%,-15.3% (active),44.6%,1.19% (active),-13.7% (active),65.1%,4.4% (active)
NS(=O)(=O)c1ccc(-n2nc(-c3ccc(Cl)cc3)c3ccccc3c2=O)cc1,101%,96.1%,148%,92.6%,96.3%,80.9%,87.4%,87.5%,92.7%,111%,111%,84.2%,182%,87.9%,98.8%,98.1%,97.3%,89.4%,116%,103%
O=C1c2cccc3cccc(c23)C(=O)N1Nc1nc(NC2CCCCC2)nc(N2CCOCC2)n1,95.4%,98%,93.4%,91.3%,102%,86.3%,93.5%,95%,104%,107%,108%,88.9%,90.1%,82.9%,109%,99.7%,105%,98.4%,100%,95.4%
Cc1cccc2c1S/C(=C/c1ccc([N+](=O)[O-])cc1)C2=O,91.3%,86.6%,96.3%,92.5%,106%,105%,93.1%,106%,106%,114%,106%,42.2%,99.4%,103%,140%,103%,89.8%,101%,108%,98.2%
COc1ccc2sc3c(NCCCN(C)C)nc4ccccc4c3c(=O)c2c1,56.7%,82.4%,80.3%,74.7%,-69.5% (active),20%,79.4%,73.9%,68.5%,-1.26% (active),41.3%,-21.9% (active),58%,-6.11% (active),44.1%,66.4%,83.7%,1.35% (active),76.7%,-57.8% (active)
CCCCCCCCCCCCCCCCCCOc1ccccc1CCCOP(=O)(O)OCC[N+](C)(C)C,93.5%,92.3%,113%,59.3%,14.1%,33.4%,67.9%,54.8%,85.1%,31.6%,75%,69.2%,89.5%,78.2%,11.1%,62.5%,52.4%,91.4%,88%,77.7%
O=C(Nc1c2ccccc2nc2ccccc12)c1ccccc1CN1C(=O)c2ccccc2C1=O,28.6%,40.2%,21%,37.4%,3.79% (active),38.5%,23.7%,18.8%,38.9%,9.84% (active),27.3%,22.8%,31.2%,34.3%,43.9%,34.3%,31.7%,21.6%,38.5%,21%
